Measurements from PubChem BioAssay AID624331 (National Center for Advancing Translational Sciences (NCATS), 2012).
Results filed as inconclusive are left out. A call without a number means that no potency is given here. Active and inactive are the calls of the source. The call rests on the fitted dose curve; in most records, active means well fitted activation curve with a large enough effect; inconclusive means small, poorly fitted or top-dose-only effect; inactive means no such curve, though single readings can be large or run the other way.

Test: qHTS assay for re-activators of p53 using a Luc reporter: Hit Validation with no p53 Expressed
Outline: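 Counter-screen of primary hits in a cell line not transfected with p53, in Opti-MEM with 10% FBS; compounds at several concentrations (10 mM stock, 1:5; top 46.1 µM in well), 24 h at 37 deg C, 5% CO2. Luminescence read after 10 min with Amplite reagent.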
Potency means the concentration at half of the fitted maximal effect.

With `Cc1cccc(/C(N)=N/OC(=O)c2ccc3c(c2)OCO3)c1` the Potency was “inactive”.
With `CCN(CC)c1ccc(NC(=O)CN2CCN(CC(=O)Nc3ccccc3F)CC2)cc1` the Potency was “inactive”.
In the case of `COCCSc1nnc(NC(=O)CCS(=O)(=O)c2ccccc2)s1`, the Potency is reported as “inactive”.
In the case of `Cc1cc(Br)c(S(=O)(=O)NCCN2CCOCC2)cc1C`, the Potency is reported as “inactive”.
In the case of `O=C(/C(=N/N=C/c1ccc(O)c(O)c1)c1ccccc1)c1ccccc1`, the Potency is reported as “inactive”.
For `Cc1ccc(C(=O)N/N=C2\CCc3ccccc32)c(C)c1`, the Potency was “inactive”.
For `CCCN(C(=O)c1cccc(S(=O)(=O)N2CCCc3ccccc32)c1)C1CCS(=O)(=O)C1` (centres undefined), the Potency was “inactive”.
With `c1ccc2c(c1)CCN(c1nc3cc4c(cc3s1)OCO4)C2` the Potency was “inactive”.
For `O=C(Nc1cccc(N=Cc2cc(Cl)cc(Br)c2O)c1)c1ccco1`, the Potency was “inactive”.
In the case of `Cn1c(-c2ncc(F)cc2F)cc2onc(-c3c(F)cccc3Cl)c2c1=O`, the Potency is reported as “inactive”.
For `CS(=O)(=O)c1ccc2nc(NC(=O)CCNC(=O)c3ccccc3Cl)sc2c1`, the Potency was “inactive”.
With `C/C(=N\NC(=O)c1cccs1)C(C)(C)C` the Potency was “inactive”.
For `Cc1cccc(C(=O)OCC(=O)N2CCCCCC2)c1O`, the Potency was “inactive”.
For `CN(C)c1ccc(/C=N/Nc2nncc3ccccc23)cc1`, the Potency was “inactive”.
With `CCN1CCN(CC(=O)Nc2nc3ccc(C)cc3s2)CC1` the Potency was “inactive”.
In the case of `COCCCN=C(c1ccco1)n1c(=S)nc(-c2ccco2)n(CCCOC)c1=S`, the Potency is reported as “inactive”.
For `COc1cccc(C(=O)Nc2ccc(NC(=O)C(C)(C)C)cn2)c1`, the Potency was 461 nM (active).
For `O=C(O)C1C2C=CC(C2)C1C(=O)Nc1ccccc1Br` (centres undefined), the Potency was “inactive”.
For `Cc1ccc(C2C(C#N)=C(N)Oc3cc4c(cc32)OCO4)cc1` (centres undefined), the Potency was “inactive”.
